Only some compounds are listed: those with a hit (about 19% of all), similar ones and a draw of the others.
HT1080-NT tox – qHTS for induction of synthetic lethality in tumor cells producing 2HG: qHTS for the HT-1080-NT fibrosarcoma cell line | HT-1080-NT fibrosarcoma viability, CellTiter-Glo ATP luminescence, 48 h | 360,000 compounds, 1.6% hits | AID 686970, 2013 | Potency, µM (highest dose often 46.1 µM), inactives show top-dose activity, negative = less viability, actives largely listed as cytotoxic;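 further: NT is the 2HG producing partner of a matched IDH1 knockdown line; potency means the concentration at half of the fitted maximal effect; 0% = DMSO-treated cells and -100% = media-only wells without cells; nearly all actives have a fitted effect of over 55% in size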
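Viability of the 2HG-overproducing fibrosarcoma line after 48 hours of compound exposure at 37 degrees C was determined by luminescence with CellTiter-Glo, and concentration-effect curves were then fitted and categorized.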
ELG1 repair inh – qHTS screen for small molecules that inhibit ELG1-dependent DNA repair in human embryonic kidney (HEK293T) cells expressing luciferase-tagged ELG1. HEK293T ELG1-luciferase reporter, luminescence, 16 h; DNA damage induced by 5-fluorouridine. Potency, µM (series often up to 46.1 µM), for the others: top-dose activity change, negative = inhibition, usual class: inhibitors. 330,000 compounds, 2.3% hits. AID 504467, 2011; further: potency means the concentration at half of the fitted maximal effect; nearly all actives have a fitted effect of over 55% in size
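Luminescence from the luciferase reporter, measured 30 min after ONE-Glo reagent at room temperature, was the read-out. Beforehand, 2,000 cells per well were exposed for 16 hr at 37 °C to 5-fluorouridine together with compound or vehicle.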
HT1080 IDH1KD tx – qHTS for induction of synthetic lethality in tumor cells producing 2HG: qHTS for the HT-1080-IDH1KD cell line. HT-1080 IDH1 knockdown viability, ATP luminescence, 48 h. Potency, µM (doses to about 46.1 µM), without a hit: top-dose activity, negative = toxicity, actives largely listed as cytotoxic. 360,000 compounds, 2% hits;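 further: potency means the concentration at half of the fitted maximal effect; 0% = DMSO wells and -100% = cell-free medium wells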
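Using the IDH1-knockdown HT-1080 line run in the same batch and compound series as the NT line, viability after 48 h at 37 °C was determined by CellTiter-Glo luminescence and expressed as % activity.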
TDP1 cell CPT – qHTS for Inhibitors of human tyrosyl-DNA phosphodiesterase 1 (TDP1): qHTS in cells in presence of CPT | chicken DT40 Tdp1-/-;hTDP1 cells + 20 nM CPT, ATP luminescence, 48 h | Potency, µM (highest dose often 46.2 µM), for the others: at the highest dose activity change, negative = growth inhibition, usual class: inhibitors | 420,000 compounds, 12% hits; further: potency means the concentration at half of the fitted maximal effect; nearly all actives have a fitted effect of over 55% in size
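Chicken DT40 Tdp1-/- cells stably complemented with human TDP1 were seeded at 400 cells/well in medium containing 20 nM camptothecin, exposed to pin-transferred compounds, and grown at 37 °C for at least 48 hr. Viability was read as ATP luminescence.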
IL-1B inflam inh – qHTS for Inhibitors of Inflammasome Signaling: IL-1-beta AlphaLISA Primary Screen | THP-1 LPS/ATP IL-1B secretion, AlphaLISA, 16 h; stronger effect = lower value | activity change, % at 57.5 µM | 360,000 compounds, 4.7% hits; in the data active means activity change below about -50%; inconclusive means mostly about -30% to -49%
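Secreted IL-1B measured by AlphaLISA bead assay after 16 h compound exposure of THP-1 cells; compounds (final up to 57.5 uM) added 1 h before LPS (250 ng/mL) and ATP (1.25 mM) stimulation; lower signal means less secretion.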
TDP1 cell noCPT – qHTS for Inhibitors of human tyrosyl-DNA phosphodiesterase 1 (TDP1): qHTS in cells in absence of CPT. Potency, µM (top dose mostly 46.2 µM), inactives show at the top dose activity change, negative = growth inhibition, hits mostly inhibitors. DT40 Tdp1-/- hTDP1 cells, no CPT, ATP luminescence, 48 h. AID 686978, 2013. 420,000 compounds, 15% hits; further: potency means the concentration at half of the fitted maximal effect; nearly all actives have a fitted effect of over 55% in size
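Chicken DT40 Tdp1-/- cells stably complemented with human TDP1 were seeded at 400 cells/well with DMSO in place of 20 nM camptothecin. After compound pinning, cells grew at least 48 hr at 37 °C; viability read by CellTiter-Glo luminescence.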
* hit, by the source's call; [ ] = dose if it differs, or a comment. Unless noted, the call rests on the fitted dose curve; in most records, active means well fitted curve in the direction sought with a large enough effect; inconclusive means small, poorly fitted or top-dose-only effect, or another doubt; inactive means no such curve, though single readings can be large; an effect the other way counts as inactive or inconclusive. Unless noted, on the % scale 0 is the no-effect control and ±100 the full control effect.

For COc1cccc(N/C=C/c2onc(C)c2[N+](=O)[O-])c1 the results were HT1080-NT tox 8%, ELG1 repair inh inconclusive, HT1080 IDH1KD tx 3%, TDP1 cell CPT inconclusive, IL-1B inflam inh 24 and TDP1 cell noCPT -3%.
For CCC1(c2ccc(F)cc2)NC(=O)N(CC(=O)NCc2ccc(F)cc2)C1=O (centres undefined) the results were HT1080-NT tox -3%, ELG1 repair inh -12%, HT1080 IDH1KD tx -1%, TDP1 cell CPT -21%, IL-1B inflam inh -10 and TDP1 cell noCPT 15%.
`Nc1sc(-c2ccccc2)n[n+]1Cc1cccc2cccnc12` gave HT1080-NT tox 0%, ELG1 repair inh -13%, HT1080 IDH1KD tx -14%, TDP1 cell CPT inconclusive, IL-1B inflam inh inconclusive and TDP1 cell noCPT 23µM*.
Screening CCOc1ccc(N(c2nc(-c3ccc(OC)c(OC)c3)no2)c2nc(-c3ccc(OC)c(OC)c3)no2)cc1 returned TDP1 cell CPT 3% and TDP1 cell noCPT 1%.
Screening C[C@@H]1C=CC(=O)O[C@@H]1c1ccc(Cl)cc1 returned HT1080-NT tox inconclusive, ELG1 repair inh inconclusive, HT1080 IDH1KD tx inconclusive, TDP1 cell CPT 7.3µM*, IL-1B inflam inh -108* and TDP1 cell noCPT 7.3µM*.
For COC(=O)/C(C#N)=C/c1c(Oc2cc(C)cc(C)c2)nc2ccccn2c1=O the results were HT1080-NT tox 1%, ELG1 repair inh -13%, HT1080 IDH1KD tx 4%, TDP1 cell CPT inconclusive, IL-1B inflam inh 11 and TDP1 cell noCPT inconclusive.
CN1CCN(c2ccc(S(=O)(=O)N3CCCCC3)cc2NC(=O)/C=C/c2ccc(Cl)c([N+](=O)[O-])c2)CC1 was read as HT1080-NT tox -15%, ELG1 repair inh inconclusive, HT1080 IDH1KD tx inconclusive, TDP1 cell CPT inconclusive, IL-1B inflam inh -81* and TDP1 cell noCPT inconclusive.
For C=CCNc1ncnc2c1ncn2[C@H]1CN(Cc2cccc3ccccc23)C[C@@H](CO)O1 the results were HT1080-NT tox -10%, HT1080 IDH1KD tx 1%, TDP1 cell CPT inconclusive, IL-1B inflam inh -1 and TDP1 cell noCPT inconclusive.
`CCOc1ccc(C2=Nn3c(nnc3-c3cccnc3)SC2)cc1` gave HT1080-NT tox -9%, ELG1 repair inh inconclusive, HT1080 IDH1KD tx -2%, TDP1 cell CPT 4%, IL-1B inflam inh -9 and TDP1 cell noCPT -23%.
CC(C)C1C(=O)N(Cc2cn(CCC3OCCO3)nn2)CCS(=O)(=O)N1Cc1ccc(-c2ccccc2Cl)cc1 (centres undefined) was read as HT1080-NT tox inconclusive, HT1080 IDH1KD tx inconclusive, TDP1 cell CPT 16µM*, IL-1B inflam inh inconclusive and TDP1 cell noCPT 15µM*.
Cc1ccccc1-c1noc(-c2cccnc2N2CCN(c3ccccc3)CC2)n1 was read as TDP1 cell CPT -12% and TDP1 cell noCPT inconclusive.
For O=C(NC(c1ccc2c(c1)OCO2)c1ccccn1)C1CCN(CCOc2ccccc2)CC1 (centres undefined) the results were HT1080-NT tox -4%, HT1080 IDH1KD tx -1%, TDP1 cell CPT 11%, IL-1B inflam inh -14 and TDP1 cell noCPT -25%.
Screening N=c1c2c(n(Cc3ccc(Cl)c(Cl)c3)c3c1CCC3)CCCC2 returned HT1080-NT tox 23µM*, ELG1 repair inh 1%, HT1080 IDH1KD tx 18µM*, TDP1 cell CPT 2.9µM*, IL-1B inflam inh -72* and TDP1 cell noCPT 2.6µM*.
For C/C(=N/NC(=O)CNC(=O)COc1ccccc1)c1ccc(Cl)cc1 the results were HT1080-NT tox 9%, ELG1 repair inh 27%, HT1080 IDH1KD tx -6%, TDP1 cell CPT 2%, IL-1B inflam inh 1 and TDP1 cell noCPT 2%.
`COc1ccc2c(c1OC)C(=O)N1c3ccccc3C(=O)OC21` (centres undefined) gave TDP1 cell CPT -4%[9.04 µM] and TDP1 cell noCPT 3%[9.04 µM].
For CC1(C)CC(=O)C=C(c2n[nH]nc2C2CC2)C1 the results were HT1080-NT tox 8%, HT1080 IDH1KD tx -1%, TDP1 cell CPT 2%, IL-1B inflam inh -12 and TDP1 cell noCPT -11%.
For O=[N+]([O-])c1ccc(Cl)c(-c2ccc(/C=N/n3cnnc3)o2)c1 the results were HT1080-NT tox -3%, ELG1 repair inh 10%, HT1080 IDH1KD tx 6%, TDP1 cell CPT 3%, IL-1B inflam inh -26 and TDP1 cell noCPT -20%.
For CN(Cc1ccccc1)C(=O)C(C(=O)c1ccc(F)cc1)n1cc(Cl)ccc1=O (centres undefined) the results were HT1080-NT tox 8%, ELG1 repair inh inconclusive, HT1080 IDH1KD tx 1%, TDP1 cell CPT -5%, IL-1B inflam inh 19 and TDP1 cell noCPT -22%.
`CN(C(=O)c1cccc(COc2ccc(Cl)cc2Cl)c1)c1ccccc1` gave HT1080-NT tox -17%, ELG1 repair inh inconclusive, HT1080 IDH1KD tx -17%, TDP1 cell CPT 21µM*, IL-1B inflam inh -16 and TDP1 cell noCPT inconclusive.
CN(C)S(=O)(=O)Nc1ccc(-c2cn3ccsc3n2)cc1 was read as TDP1 cell CPT inconclusive and TDP1 cell noCPT -23%.
For Cc1ccc(NC(=O)c2sc3nc(-c4ccc(F)cc4)cn3c2C)c(C)c1 the results were TDP1 cell CPT -21% and TDP1 cell noCPT inconclusive.
For C=CCOC(=O)C1=C(C)NC(SCC(=O)Nc2nccs2)=C(C#N)C1c1cccs1 (centres undefined) the results were HT1080-NT tox inconclusive, ELG1 repair inh inconclusive, HT1080 IDH1KD tx inconclusive, TDP1 cell CPT inconclusive, IL-1B inflam inh -17 and TDP1 cell noCPT inconclusive.
Screening O=C(Nc1ccc(Cl)c(Cl)c1)Nc1nccs1 returned HT1080-NT tox inconclusive, ELG1 repair inh -8%, HT1080 IDH1KD tx inconclusive, TDP1 cell CPT 2.1µM*, IL-1B inflam inh -10 and TDP1 cell noCPT 0.82µM*.
CCN(CC)S(=O)(=O)c1cccc(C(=O)N/N=C/c2cccc(O)c2O)c1 was read as HT1080-NT tox inconclusive, ELG1 repair inh 4%, HT1080 IDH1KD tx inconclusive, TDP1 cell CPT 3.7µM*, IL-1B inflam inh 0 and TDP1 cell noCPT 4.6µM*.
CCOC(=O)C1(CCOC)CCN(Cc2cnc(-c3cccc(C)c3)nc2)CC1 was read as HT1080-NT tox -11%, ELG1 repair inh -12%, HT1080 IDH1KD tx -10%, TDP1 cell CPT inconclusive, IL-1B inflam inh 12 and TDP1 cell noCPT 16µM*.
Screening COc1ccc(CNC(=O)COC(=O)CN2C(=O)NC3(CCCC3)C2=O)cc1 returned HT1080-NT tox 10%, ELG1 repair inh 16%, HT1080 IDH1KD tx 13%, TDP1 cell CPT 24%, IL-1B inflam inh 17 and TDP1 cell noCPT 15%.
For CCc1noc(C)c1C(=O)N1CCSC1=Nc1cccc(Cl)c1C the results were HT1080-NT tox -2%, ELG1 repair inh 1%, HT1080 IDH1KD tx inconclusive, TDP1 cell CPT inconclusive, IL-1B inflam inh -4 and TDP1 cell noCPT 23µM*.
CCOC(=O)C(C)Oc1cccc2c(=O)n(CC(=O)NCc3ccc(F)cc3)ccc12 (centres undefined) was read as HT1080-NT tox inconclusive, ELG1 repair inh inconclusive, HT1080 IDH1KD tx 0.58µM*, TDP1 cell CPT 0.82µM*, IL-1B inflam inh 84 and TDP1 cell noCPT 0.73µM*.

Screening results (PubChem BioAssay)
